# 12-LOX inh: Primary qHTS assay for inhibitors of human arachidonate 12S-lipoxygenase (ALOX12): Round 2 | Polyunsaturated fatty acid lipoxygenase ALOX12 (Homo sapiens), P18054 | purified 12hLO, xylenol orange hydroperoxide absorbance | Potency, µM (titrated, usually from 108 µM), for the others: top-dose activity change, negative = inhibition, hits mostly inhibitors | actives 1.1% (n = 580,000); note: potency is the fitted concentration of half-maximal effect; % is set by controls: 0 for no effect and ±100 for the full control effect
# Target sequence (P18054 whole entry, looked up): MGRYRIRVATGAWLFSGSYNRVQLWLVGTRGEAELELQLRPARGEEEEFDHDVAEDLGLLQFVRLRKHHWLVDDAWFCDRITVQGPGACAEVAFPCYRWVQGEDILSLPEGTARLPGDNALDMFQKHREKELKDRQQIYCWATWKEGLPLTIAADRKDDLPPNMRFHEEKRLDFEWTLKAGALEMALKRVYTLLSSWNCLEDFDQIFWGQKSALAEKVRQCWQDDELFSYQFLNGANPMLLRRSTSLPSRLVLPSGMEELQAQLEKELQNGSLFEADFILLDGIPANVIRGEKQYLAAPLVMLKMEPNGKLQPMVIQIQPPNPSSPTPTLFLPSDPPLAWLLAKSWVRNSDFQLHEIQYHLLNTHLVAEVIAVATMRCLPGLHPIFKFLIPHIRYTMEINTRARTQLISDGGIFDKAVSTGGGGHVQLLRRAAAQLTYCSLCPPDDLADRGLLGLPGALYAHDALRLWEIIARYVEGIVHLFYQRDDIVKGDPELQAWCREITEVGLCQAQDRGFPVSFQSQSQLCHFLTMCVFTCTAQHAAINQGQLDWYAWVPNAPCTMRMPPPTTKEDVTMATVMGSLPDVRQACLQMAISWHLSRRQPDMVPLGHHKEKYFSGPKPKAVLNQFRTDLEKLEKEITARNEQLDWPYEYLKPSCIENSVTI
#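 Purified human 12hLO at 150 nM in 25 mM Hepes, 0.01% Triton X-100, pH 7.0, preincubated 15 min at room temperature with compound. Reaction started with 40 uM arachidonic acid, 30 min at room temperature. Hydroperoxide measured by Fe-xylenol orange, 573/405 nm absorbance ratio.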
# Nrf2 block: Nrf2 qHTS screen for inhibitors; A549 ARE-Fluc reporter, luciferase luminescence, 18-24 h; Potency, µM (titrated, usually from 46 µM), without a hit: top-dose activity change, negative = inhibition, hits mostly inhibitors; actives 2.1% (n = 360,000); note: potency is the fitted concentration of half-maximal effect; % is set by controls: 0 for no effect and ±100 for the full control effect; nearly all actives have a fitted effect of over 60% in size
#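 A549 ARE_Fluc cells, 5000/well, 5% FBS OPTI-MEM; compounds in dose-response, 18-24 h at 37 °C/5% CO2; CellTiter-Fluor viability read (Ex 405/Em 525), then BugLite luciferase luminescence = Nrf2 activity.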
# LDHA inh: qHTS assay for inhibitors of human lactate dehydrogenase. L-lactate dehydrogenase A chain (Homo sapiens), P00338. purified LDHA, NADH/diaphorase-resazurin fluorescence; hits give low values. activity change, % (values are at about 110 or 230 µM). actives 0.15% (n = 480,000); in the data active = activity change below about -30%; inconclusive = mostly about -25% to -30%;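 note: plate controls were DMSO wells for no effect and wells without enzyme for full effect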
#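 Resorufin fluorescence (ex540/em590), read at 0 and 20 min after diaphorase/resazurin addition, reports the NADH left after a 5 min room-temperature reaction of 2 nM human LDH5 with 0.06 mM NADH and 0.2 mM pyruvate.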
# ERG-DNA inh: qHTS for Small Molecule Inhibitors of the ERG Ets/DNA interaction; Transcriptional regulator ERG (Homo sapiens), P11308; fluorescence polarization, His-ERG Ets domain / labelled DNA; Potency, µM (doses to about 76.9 µM), without a hit: at the top dose FP activity, negative = inhibition, most hits filed as inhibitors; actives 0.028% (n = 370,000); AID 624246, 2012; active = well fitted inhibition curve with a large enough effect in the polarisation, with a control signal flat; inconclusive = small, poorly fitted or top-dose-only effect, or effect the other way, or a change in a side signal; inactive = no such curve, though single readings can be large or run the other way; the % refers to the polarisation;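 note: polarization taken with two DNA probes labelled with fluorescein and Texas red; potency is the fitted concentration of half-maximal effect; % of control where 0% means no effect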
#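 His-tagged ERG Ets domain (1 uM in the protein solution; 300mM KCl, 50mM Tris-HCl, 1mM EDTA, 1mM DTT, pH 7.5) received compound, then a probe mix of 5 nM fluorescein-DNA and 100nM Texas-615-DNA. Fluorescence polarization was read for both dyes.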
# A549 viability: Nrf2 qHTS screen for inhibitors: counterscreen for cytotoxicity. A549 ARE-Fluc cells, CellTiter-Fluor viability, 18-24 h. Potency, µM (doses to about 46 µM), for inactives: top-dose activity change, negative = cytotoxicity, actives largely listed as inhibitors. actives 0.16% (n = 390,000); note: potency is the fitted concentration of half-maximal effect; % is set by controls: 0 for no effect and ±100 for the full control effect
#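 A549 ARE_Fluc cells in 5% FBS OPTI-MEM were exposed to compounds in concentration-response for 18-24 h at 37 deg C. Viability was read by CellTiter-Fluor fluorescence (Ex 405/Em 525) after 30 min, before the luciferase read.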
# Nrf2 ARE act: qHTS of Nrf2 Activators; AREc32 ARE-luciferase reporter (MCF7-derived line), luminescence, 24 h; Potency, µM (titrated, usually from 46.1 µM), without a hit: top-dose activation, usual class: activators; actives 0.31% (n = 410,000); note: potency is the fitted concentration of half-maximal effect; % of control where 0% means no effect; nearly all actives have a fitted effect of over 65% in size
#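 Cells of the AREc32 ARE-luciferase line are plated in OPTI-MEM containing 5% FBS and left overnight at 37 deg C. Compounds are pinned in, incubation continues 24 hr, and firefly luciferase signal is then measured.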
# Numbers without * were called inactive; ? = inconclusive; · = no result given; [ ] = another dose, or the depositor's remark. Hits are enriched below; roughly 2.7% of the tested compounds scored in any of these assays. Unless noted, calls come from the whole dose curve; as a rule, active = well fitted curve in the direction sought with a large enough effect; inconclusive = small, poorly fitted or top-dose-only effect, or another doubt; inactive = no such curve, though single readings can be large; an effect the other way counts as inactive or inconclusive.
SMILES,12-LOX inh,Nrf2 block,LDHA inh,ERG-DNA inh,A549 viability,Nrf2 ARE act
CN(C)CCCNCC(=O)Nc1ccccc1N1CCOCC1,?,4%,-32*,-5%,-4%,0%
CCC(=O)Nc1ccc(C(=O)N/N=C(\C)C(C)(C)C)cc1,47%,·,-4,·,·,·
CN1/C(=C\C(=O)c2cccs2)Sc2ccccc21,?,·,-8,15%,-28%,4µM*
CN(C)/C=C/C(=O)c1ccc(Br)s1,40µM*,3%,-2,-14%,-14%,10%
Cc1ccc(Cn2ccsc2=NC(=O)COC(=O)c2ccc(NC(=O)CC#N)cc2)cc1,8%,23µM*,-4,12%,-14%,1%
O=C(/N=C1\NC(=O)C(F)(C(F)(F)F)S1)NC1CCCCC1 (stereo not given),10µM*,·,-1,0%,-10%,0%
O=S(=O)(NCCc1cn2ccccc2n1)c1ccc(Cl)cc1C(F)(F)F,?,·,1,·,·,·
O=C(O)C(=O)/C(=C\c1ccc(Cl)cc1)c1ccc2ccccc2n1,?,?,-7,-2%,-3%,9%
CC(C)C(NC(=O)c1cccc(NC(N)=O)c1)c1ccc(Cl)cc1 (stereo not given),?,·,2,·,·,·
Cc1ccc(-n2cc(-c3ccccc3)c3c(N4CCCCC4)ncnc32)cc1,-5%,·,1,-11%,11%,0%
Cc1ccc(S(=O)(=O)Nc2ccc(Nc3ccccc3)cc2)cc1,18µM*,23%,0,9%,4%,-2%[9.22 µM]
Cc1ccccc1C1=C/C(=C(\SS/C(C(=O)c2ccc(OCC(=O)O)c(Cl)c2Cl)=C2\C=C(c3ccccc3C)SS2)C(=O)c2ccc(OCC(=O)O)c(Cl)c2Cl)SS1,5.6µM*,?,-14,·,?,0%
Cc1cccc(NC(=S)N/N=C2/CCCCc3ccccc32)c1,32µM*,9%,-5,2%,?,3%
O=C(Nc1ccccn1)c1ccc(Br)s1,-20%,?,-10,1%,-6%,16µM*
O=C(CSc1ccc(Cl)cc1)Nc1ccc2c(c1)OCCCO2,?,·,4,·,·,·
N#Cc1cccnc1N1CCN(C(C(=O)O)c2c[nH]c3ccc(Cl)cc23)CC1 (stereo not given),0%,·,-3,·,·,·
O=c1oc2c3c4c(cc2s1)CCCN4CCC3,18µM*,?,10,6%,·,4%
Cc1cc(C)cc(Nc2cc(C)nc3ncnn23)c1,-19%,·,-1,·,·,9%
O=S(=O)(O)c1ccc(O)c2cc(Nc3ccccc3)ccc12,32µM*,6%,23,2%,-3%,-1%
O=C(c1cc2nc(-c3cccs3)cc(C(F)(F)F)n2n1)N1CCCc2ccccc21,0%,18µM*,-1,-5%,-17%,0%
Nc1cc(Sc2ccccn2)cc([N+](=O)[O-])c1,6%,·,11,·,·,·
Cc1cc[n+](CC[n+]2ccc(C)cc2)cc1,13%,13%,-17,-8%,-4%,0%
O=C(OCC(=O)N1N=C(c2ccc(Cl)cc2)CC1c1ccco1)c1cncc(Br)c1 (stereo not given),7.9µM*,12%,-4,5%,-9%,?
CN(C(=O)COc1ccccc1C(=O)NCCOc1ccccc1)c1ccccc1,9%,15µM*,0,10%,?,-3%
CCOC(=O)c1c(-c2ccc(C)o2)csc1NC(=O)CN1CCCCC1,101%,-20%,2,-4%,0%,6%
SMILES,12-LOX inh,Nrf2 block,LDHA inh,ERG-DNA inh,A549 viability,Nrf2 ARE act
NC(=O)c1c(NC(=S)Nc2ccccc2)sc2c1CCCC2,35µM*,-8%,-2,-9%,-5%,4%
Clc1ccc(OCCCCN2CCCCC2)cc1,·,-11%,-20,0%,0%,0%
O=C(O)CSCc1ccsc1,?,·,0,·,·,·
CCCCNC(=S)N/N=C1/CC(C)CC(C)(C)C1 (stereo not given),?,·,5,·,·,·
CC(C)Cc1ccc(CN2CCCC(NC(=O)c3ccnn3C)C2)cc1 (stereo not given),1%,13µM*,-1,9%,-19%,0%
S=C(NCc1ccccc1)N/N=C/c1cccc(OCCOc2ccc(Br)cc2)c1,-3%,·,-1,·,·,·
O=C1c2ccccc2S(=O)(=O)N1Cc1nc2ccccc2s1,34%,13µM*,-5,-3%,-4%,-1%
COc1ccc2c(c1)sc1nc(-c3ccccc3)cn12,-2%,18µM*,1,3%,-6%,-2%
CCCCn1cnc2c(SCc3ccc(Br)cc3)nc(N)nc21,-23%,18µM*,-3,-5%,-19%,5%
C#Cc1ccc(CN2CCC(C(=O)Nc3ccc(Oc4ccccc4)nc3)CC2)cc1,-13%,18µM*,0,-1%,?,2%
O=C(OCC(=O)N1N=C(c2ccc(Cl)cc2)CC1c1ccco1)c1ccco1 (stereo not given),-20%,-14%,1,1%,-6%,0%[9.22 µM]
CNC(=O)NC(=O)C(C)Sc1ncnc2ccccc12 (stereo not given),?,·,-5,·,·,·

# Screening results from PubChem.
